# ± gives the standard deviation.
# Test system: MILI (PIWIL2) piRISC loaded with L1MC piRNA (26 nt)
# Test: pre-steady-state target cleavage rate (min^-1); guide: L1MC piRNA 5'p-UAACUAAAUACUAUGCAAGCUGUAGG; MIWI and MILI are mouse PIWI proteins and EfPiwi is from a freshwater sponge; tags in brackets are library labels; higher = faster piRNA-guided slicing of the target
# In short: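 Sequencing of uncleaved targets, normalised to depth and to weakly complementary targets, was the readout of this Cleave-'n-Seq assay. A transcribed, DNA-blocked target RNA library (0.1 nM) was mixed with 1 nM active affinity-purified piRISC carrying one synthetic guide, with or without 500 nM GTSF1 partner protein, in HEPES–potassium acetate buffer at 33 °C for 0–8 or 0–960 min. Three trials were pooled, k3 was capped at 0.0001 min^-1, and a burst-and-steady-state fit gave the pre-steady-state cleavage rate.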
# [1] = auxiliary factor: 500 nM mouse GTSF1
# [2] = auxiliary factor: none (no GTSF1)
Sequence,pre-steady-state target cleavage rate [1],pre-steady-state target cleavage rate [2]
UCCUGGAUGUCCUUGCGUAGUAUUUAGUUA,0.0231 ± 0.0068,0.0122 ± 0.0025
UCCUGCUACUCGUUGCAUAGUAUUUAGUAA,0.127 ± 0.02,0.00373 ± 0.0021
UCCUGGUACAGCUUGCAAUCUAUUUAGUUA,0.0377 ± 0.013,0.00455 ± 0.0036
UCCUCCUACAGGUUGCAUAGUAUUUUGUUA,0.137 ± 0.021,0.00378 ± 0.0021
UCCUGGAACAGCUUGCUAUGUAUUUAGUUA,0.0569 ± 0.017,0.00412 ± 0.0022
UCCUGGAUCAGCUUGCAUGGUAUUUAGUUA,0.285 ± 0.025,0.011 ± 0.0027
UCCUGGAUGUCGAUGCAUAGUAUUUGAGUUA,0.125 ± 0.027,0.00324 ± 0.0024
UCCUGGAUGUCGAAGCAUAGUAUUUAGGUUA,0.0552 ± 0.0097,0.00259 ± 0.0025
UCCUGGAUGUCCUAGCAUAGUAAUUAGUUA,0.0282 ± 0.01,0.00305 ± 0.0025
UCCUGGAUGUCGAUGGAUAGUAUUUAGUUA,0.0431 ± 0.0076,0.00383 ± 0.0027
UCCUGGAUGUCCUUGCAUUGUUUUUAGUUA,0.00791 ± 0.0055,0.00421 ± 0.0023
UCCUGGUACAGCUUGGAAAGUAUUUAGUUA,0.111 ± 0.014,0.00903 ± 0.0035
UCCUGGAUGUCGUUGCUUAGUAUUUAGUAA,0.0495 ± 0.02,0.00388 ± 0.0022
UCCUGGUACAGCUUGCAUAGUUAUUUAGUUA,0.0143 ± 0.0076,0.00549 ± 0.0044
UCCUGGAUGUCGAAGCAUAGUACUUUAGUUA,0.00532 ± 0.0027,0.00317 ± 0.002
UCCUCCUGCAGCUUGCAUAGUAUUUAGUUA,0.301 ± 0.018,0.0088 ± 0.0027
UCCUGGAUGUCCUUGCAUAGUAUUUAGUUC [g2:g19:cont:t1C],0.0893 ± 0.011,0.00931 ± 0.0026
UCCUGGUACAGCUUCCAAAGUAUUUAGUUA,0.138 ± 0.028,0.00693 ± 0.0027
UCCUGGUACAGCUUGCAUAGUUUUAAGUUA,0.0506 ± 0.014,0.00428 ± 0.0033
UCCUGGAUGUCGUUGCAUAGUAUUUAGUUU [g2:g18:cont:t1U],0.128 ± 0.016,0.0134 ± 0.0037
UCCUGGAUGUCGUUGCAUAGUAUUUAGUGUA,0.17 ± 0.027,0.00477 ± 0.0035
UCCUGGAUGUCCUUCAUAGUAUUUAGUUA,0.0147 ± 0.004,0.00296 ± 0.0021

Sequence,pre-steady-state target cleavage rate [1],pre-steady-state target cleavage rate [2]
UCCUGGAUGUCGUUGCAUAGUUUUUAGUUA,0.00524 ± 0.0046,0.00595 ± 0.0026
UCCUGGAUCAGCUUGCUUAGUAUAUAGUUA,0.234 ± 0.014,0.00803 ± 0.0031
UCCUGGAUGUCGUUGCAUAGUAUUUGGUUA,0.145 ± 0.031,0.00722 ± 0.003
UCCUGGAACAGGAAGCAUAGUAUUUAGUAA,0.146 ± 0.013,0.00297 ± 0.0027
UCCUGGAUGUCGAUGCAUAGUAUUUAGUAUA,0.0977 ± 0.016,0.00504 ± 0.0027
UCCUGGAACAGCUAGCAUAGUUUUUAGUUA,0.0448 ± 0.0092,0.00311 ± 0.0024
UCCUGGUACAGCAUGGAUAGUAUUUAGUUA,0.197 ± 0.019,0.0172 ± 0.0046
UCCUGGUACAGCUUGCAUAGAUAUUUAGUUA,0.0243 ± 0.011,0.00568 ± 0.0026
UCCUGGAUGUGCUUGCUAAGUAUUUAGUUA,0.0146 ± 0.0062,0.00546 ± 0.0023
UCCUGGAUGUACUUGCAUAGUAUUUAGUUA,0.0966 ± 0.016,0.0107 ± 0.0025
UCCUGGAUCAGCAUGCAUAGUAAUUAGUUA,0.181 ± 0.025,0.00637 ± 0.0027
UCCUGGAUGUCCUUGCAAAGUAUAUAGUUA,0.0544 ± 0.014,0.00539 ± 0.002
UCCUGGAUGUGCUUGCUAGUAUUUAGUUA,0.00654 ± 0.0035,0.00432 ± 0.0028
UCCUGGAUGUGCUUGCAUCGUAUUUAGUUA,0.0778 ± 0.017,0.0103 ± 0.0028
UCCUGGUACAGUCUUGCAUAGUAUUUAGUUA,0.254 ± 0.033,0.0122 ± 0.0047
UCCUGGAUGUCCUUGCAAAGUUUUUAGUUA,0.0117 ± 0.0048,0.00553 ± 0.0019
UCCUGGUACAGCUUGCUAUGUAUUUAGUUA,0.0246 ± 0.0085,0.00465 ± 0.0027
UCCUGGAUCACCUUGCUUAGUAUUUAGUUA,0.176 ± 0.025,0.008 ± 0.0023
UCCUCGAACAGCUUGCAUAGUAUUUAGUUA,0.3 ± 0.017,0.00922 ± 0.0026
UCCUGGAUGUCCUUGCAUAGUAGUUUAGUUA,0.0394 ± 0.014,0.00805 ± 0.0029
UCCUCCUACAUGCUUGCAUAGUAUUUAGUUA,0.149 ± 0.018,0.0058 ± 0.002
UCCUGCUACAGCUUGCAUUGUUUUUAGUUA,0.0212 ± 0.007,0.00289 ± 0.0028

Sequence,pre-steady-state target cleavage rate [1],pre-steady-state target cleavage rate [2]
UCCUGCUACAGCUAUGCAUAGUAUUUAGUUA,0.257 ± 0.022,0.0069 ± 0.0021
UCCUGGAUGUCGUUGCAUUGUAUUUAGUUA,0.0197 ± 0.0048,0.00572 ± 0.0024
UCCUGGUACAGCUUGGAUAGUAUUUUGUUA,0.0944 ± 0.022,0.00486 ± 0.0048
UCCUGGAUGUCGUUGCAUAGUAUUUAGUGA,0.193 ± 0.034,0.00426 ± 0.0027
UCCUGGAUGUCGUUGCAUAGUAUAUAGUUA,0.155 ± 0.028,0.00761 ± 0.0026
UCCUGGAUCAGCUUGCAUAGUAUAAAGUUA,0.171 ± 0.018,0.00561 ± 0.0029
UCCUGGAUGUGCAUGCAUAGUAUUUACUUA,0.065 ± 0.018,0.00616 ± 0.0026
UCCUGGAACAGCUUGCAUAGUGAUUUAGUUA,0.0178 ± 0.007,0.00499 ± 0.0023
UCCUGGAUGUGCAUGCAUAGUAAUUAGUUA,0.0501 ± 0.008,0.00833 ± 0.002
UCCUGGAUGUGCUUGCAUAGUAUUAUAGUUA,0.15 ± 0.025,0.006 ± 0.0028
UCCUGGAAACAGCUUGCAUAGUAUUUAGUUA,0.347 ± 0.019,0.0105 ± 0.0038
UCCUGGAUGUGGUUGCAUAGUAUUUUGUUA,0.0586 ± 0.023,0.0039 ± 0.0037
UCCUGGAUCAGCUUGCAUAGUAUUUAGAAA,0.138 ± 0.022,0.00292 ± 0.0023
UCCUGGAUCAGCUAGCAUAGUAUUUAGAUA,0.0957 ± 0.019,0.00275 ± 0.0026
UCCUGGUACAGCUUGCAUUGUAUAUAGUUA,0.087 ± 0.018,0.00415 ± 0.0033
UCCUGGAUGAGCUUCCAAAGUAUUUAGUUA,0.0331 ± 0.0072,0.00379 ± 0.0027
UCCUGGAUGUCGAAGCAUAGUAGUUUAGUUA,0.00907 ± 0.0034,0.00276 ± 0.0022
UCCUGGAUGAGCUUGCUAAGUAUUUAGUUA,0.0294 ± 0.0061,0.00602 ± 0.0023
UCCUGGAUGUCGUUGCAUAGUAUUUAGUUC [g2:g18:cont:t1C],0.0984 ± 0.01,0.00738 ± 0.0026
UCCUGGAUGUCCUUGCAUAGUAUUGUAGUUA,0.102 ± 0.023,0.0041 ± 0.003
UCCUGGAUGUCCAAGCAUAGUAUUUAGUUA,0.0263 ± 0.0097,0.00547 ± 0.0023
UCCUGGAUCAGCUUGCAUAGUAUAUUGUUA,0.118 ± 0.014,0.00518 ± 0.0025
